Measurements published in the supplement of paper PMC10849652.
Targets with a hit are over-represented here; the source holds about 7,900 in all. About 0.6% of all pairs of compound and target were hits. A number with no mark means an inactive call.

Columns and labels:
Test in all cases: log2 fold change, soluble protein after heating vs DMSO (PISA); higher = thermal stabilisation; K562 cells, 10 uM, 30 min; active = over 0.2 and 3.5 SD of the protein, either way, in both replicates (recomputed)
[1] = compound: NC(=O)Nc1cc(-c2cccc(F)c2)sc1C(=O)N[C@H]1CCCNC1
Method in brief: (§1)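 K562 cells (2×10^6 cells/mL) were treated with 10 μM compound for 30 min, and aliquots were heated for 3 min over 48°C-58°C. Pooled aliquots were extracted in PBS with 0.5% NP-40 at 4°C, and the supernatant after 21,000xg for 90 min was measured by TMTpro 16plex LC-MS/MS with channel sums equalised. Reported thermal stability, relative to control samples and from duplicates, is a log2 fold change.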

[2] = compound: NC(=O)c1cnc(N[C@@H]2CCCC[C@@H]2N)nc1Nc1cccc(-n2nccn2)c1
Method in brief: as §1

[3] = compound: NC1(c2ccc(-c3nc4ccn5c(=O)[nH]nc5c4cc3-c3ccccc3)cc2)CCC1
Method in brief: as §1

[4] = compound: NCC(=O)Nc1ccc(-n2nc(C(F)(F)F)cc2-c2ccc3c(ccc4ccccc43)c2)cc1
Method in brief: as §1

entinostat = compound: Nc1ccccc1NC(=O)c1ccc(CNC(=O)OCc2cccnc2)cc1 [entinostat]
Method in brief: as §1

vorinostat = compound: O=C(CCCCCCC(=O)Nc1ccccc1)NO [vorinostat]
Method in brief: as §1

citarinostat = compound: O=C(CCCCCCNC(=O)c1cnc(N(c2ccccc2)c2ccccc2Cl)nc1)NO [citarinostat]
Method in brief: as §1

silmitasertib = compound: O=C(O)c1ccc2c(c1)nc(Nc1cccc(Cl)c1)c1ccncc12 [silmitasertib]
Method in brief: as §1

[5] = compound: O=C1NC(=O)C(c2cnc3ccccn23)=C1c1cn2c3c(cc(F)cc13)CN(C(=O)N1CCCCC1)CC2
Method in brief: as §1

[6] = compound: c1cc(OCCN2CCCCC2)cc(-c2n[nH]c3ccc(-c4nnc[nH]4)cc23)c1
Method in brief: as §1

entospletinib = compound: c1cn2cc(-c3ccc4cn[nH]c4c3)nc(Nc3ccc(N4CCOCC4)cc3)c2n1 [entospletinib]
Method in brief: as §1

Chain of UniProt P48509 (P48509 whole entry, looked up): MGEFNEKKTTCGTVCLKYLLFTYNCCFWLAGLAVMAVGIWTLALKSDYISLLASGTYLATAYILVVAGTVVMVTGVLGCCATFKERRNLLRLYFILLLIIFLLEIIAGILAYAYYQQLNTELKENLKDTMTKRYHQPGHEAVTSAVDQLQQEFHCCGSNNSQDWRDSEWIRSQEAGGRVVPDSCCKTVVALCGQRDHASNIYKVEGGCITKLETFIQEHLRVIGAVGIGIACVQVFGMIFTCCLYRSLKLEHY
Chain of UniProt Q86X83 (Q86X83 whole entry, looked up): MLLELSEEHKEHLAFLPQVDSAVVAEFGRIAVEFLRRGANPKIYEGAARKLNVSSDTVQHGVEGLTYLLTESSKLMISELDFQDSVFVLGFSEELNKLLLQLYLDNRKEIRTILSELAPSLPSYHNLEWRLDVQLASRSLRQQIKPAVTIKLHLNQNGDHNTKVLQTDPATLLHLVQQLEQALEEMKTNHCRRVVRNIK
Chain of UniProt Q86X95 (Q86X95 whole entry, looked up): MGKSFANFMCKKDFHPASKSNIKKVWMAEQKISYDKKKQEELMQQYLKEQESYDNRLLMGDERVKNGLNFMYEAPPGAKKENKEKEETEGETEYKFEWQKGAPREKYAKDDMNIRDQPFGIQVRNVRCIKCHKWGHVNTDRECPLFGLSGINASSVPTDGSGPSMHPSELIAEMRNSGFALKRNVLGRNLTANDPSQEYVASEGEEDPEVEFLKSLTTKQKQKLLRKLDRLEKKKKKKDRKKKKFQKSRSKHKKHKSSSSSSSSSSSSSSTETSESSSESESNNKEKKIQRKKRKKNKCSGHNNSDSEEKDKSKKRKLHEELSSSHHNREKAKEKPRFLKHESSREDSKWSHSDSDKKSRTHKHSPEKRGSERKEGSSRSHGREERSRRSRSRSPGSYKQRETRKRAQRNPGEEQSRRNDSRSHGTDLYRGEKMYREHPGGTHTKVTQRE
Chain of UniProt Q96RR4 (Q96RR4 whole entry, looked up): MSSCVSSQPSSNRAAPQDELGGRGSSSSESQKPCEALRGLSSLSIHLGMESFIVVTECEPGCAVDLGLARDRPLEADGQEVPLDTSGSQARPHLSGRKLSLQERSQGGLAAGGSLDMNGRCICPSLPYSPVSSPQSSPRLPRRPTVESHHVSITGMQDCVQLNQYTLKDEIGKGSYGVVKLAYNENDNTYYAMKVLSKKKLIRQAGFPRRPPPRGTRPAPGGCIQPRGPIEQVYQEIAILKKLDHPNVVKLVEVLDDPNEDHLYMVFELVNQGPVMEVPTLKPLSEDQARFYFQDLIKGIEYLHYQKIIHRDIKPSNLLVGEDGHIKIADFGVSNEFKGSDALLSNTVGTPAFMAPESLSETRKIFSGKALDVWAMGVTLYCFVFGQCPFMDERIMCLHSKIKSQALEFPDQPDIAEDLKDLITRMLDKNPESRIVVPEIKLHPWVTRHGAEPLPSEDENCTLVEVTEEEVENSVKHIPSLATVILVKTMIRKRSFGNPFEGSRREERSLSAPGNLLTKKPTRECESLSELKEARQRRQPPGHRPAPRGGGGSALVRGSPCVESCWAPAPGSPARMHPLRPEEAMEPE
Chain of UniProt Q12996 (Q12996 whole entry, looked up): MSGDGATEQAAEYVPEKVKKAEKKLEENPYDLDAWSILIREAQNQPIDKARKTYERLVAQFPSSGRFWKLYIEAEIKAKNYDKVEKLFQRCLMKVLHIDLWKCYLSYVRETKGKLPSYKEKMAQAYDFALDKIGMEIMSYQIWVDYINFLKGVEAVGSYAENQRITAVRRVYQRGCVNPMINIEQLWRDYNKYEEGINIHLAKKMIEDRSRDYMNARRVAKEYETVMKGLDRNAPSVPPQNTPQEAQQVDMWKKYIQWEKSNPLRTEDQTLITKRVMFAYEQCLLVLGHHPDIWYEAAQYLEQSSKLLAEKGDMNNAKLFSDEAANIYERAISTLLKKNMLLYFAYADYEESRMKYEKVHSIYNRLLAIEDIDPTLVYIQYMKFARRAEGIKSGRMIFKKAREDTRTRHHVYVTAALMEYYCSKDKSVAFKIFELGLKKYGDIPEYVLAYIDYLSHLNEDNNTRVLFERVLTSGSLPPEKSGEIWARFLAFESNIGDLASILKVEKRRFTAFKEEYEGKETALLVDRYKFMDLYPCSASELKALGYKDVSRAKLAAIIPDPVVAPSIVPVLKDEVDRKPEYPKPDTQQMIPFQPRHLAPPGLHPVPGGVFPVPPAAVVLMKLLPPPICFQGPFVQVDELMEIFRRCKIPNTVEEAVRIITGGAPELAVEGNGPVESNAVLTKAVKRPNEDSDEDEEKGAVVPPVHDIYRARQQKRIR
Chain of UniProt P24311 (P24311 whole entry, looked up): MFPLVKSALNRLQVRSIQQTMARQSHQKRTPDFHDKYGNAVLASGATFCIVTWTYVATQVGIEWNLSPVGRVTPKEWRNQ
Chain of UniProt Q96G28 (Q96G28 whole entry, looked up): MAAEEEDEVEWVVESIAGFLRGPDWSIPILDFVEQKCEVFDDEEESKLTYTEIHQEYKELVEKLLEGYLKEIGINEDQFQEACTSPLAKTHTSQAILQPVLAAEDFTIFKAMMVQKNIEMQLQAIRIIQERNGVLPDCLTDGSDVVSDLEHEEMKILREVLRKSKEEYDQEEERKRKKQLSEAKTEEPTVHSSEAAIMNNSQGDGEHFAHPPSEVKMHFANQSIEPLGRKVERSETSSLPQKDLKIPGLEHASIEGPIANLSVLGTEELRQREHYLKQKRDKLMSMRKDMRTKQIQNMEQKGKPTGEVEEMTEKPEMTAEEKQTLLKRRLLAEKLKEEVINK
Chain of UniProt Q8N1A6 (Q8N1A6 whole entry, looked up): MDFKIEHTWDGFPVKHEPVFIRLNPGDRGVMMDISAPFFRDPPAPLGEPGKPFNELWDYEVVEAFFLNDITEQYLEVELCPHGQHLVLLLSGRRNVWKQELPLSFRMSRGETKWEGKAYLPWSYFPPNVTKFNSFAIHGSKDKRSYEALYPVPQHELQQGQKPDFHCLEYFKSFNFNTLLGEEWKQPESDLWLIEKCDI
Chain of UniProt P51790 (P51790 whole entry, looked up): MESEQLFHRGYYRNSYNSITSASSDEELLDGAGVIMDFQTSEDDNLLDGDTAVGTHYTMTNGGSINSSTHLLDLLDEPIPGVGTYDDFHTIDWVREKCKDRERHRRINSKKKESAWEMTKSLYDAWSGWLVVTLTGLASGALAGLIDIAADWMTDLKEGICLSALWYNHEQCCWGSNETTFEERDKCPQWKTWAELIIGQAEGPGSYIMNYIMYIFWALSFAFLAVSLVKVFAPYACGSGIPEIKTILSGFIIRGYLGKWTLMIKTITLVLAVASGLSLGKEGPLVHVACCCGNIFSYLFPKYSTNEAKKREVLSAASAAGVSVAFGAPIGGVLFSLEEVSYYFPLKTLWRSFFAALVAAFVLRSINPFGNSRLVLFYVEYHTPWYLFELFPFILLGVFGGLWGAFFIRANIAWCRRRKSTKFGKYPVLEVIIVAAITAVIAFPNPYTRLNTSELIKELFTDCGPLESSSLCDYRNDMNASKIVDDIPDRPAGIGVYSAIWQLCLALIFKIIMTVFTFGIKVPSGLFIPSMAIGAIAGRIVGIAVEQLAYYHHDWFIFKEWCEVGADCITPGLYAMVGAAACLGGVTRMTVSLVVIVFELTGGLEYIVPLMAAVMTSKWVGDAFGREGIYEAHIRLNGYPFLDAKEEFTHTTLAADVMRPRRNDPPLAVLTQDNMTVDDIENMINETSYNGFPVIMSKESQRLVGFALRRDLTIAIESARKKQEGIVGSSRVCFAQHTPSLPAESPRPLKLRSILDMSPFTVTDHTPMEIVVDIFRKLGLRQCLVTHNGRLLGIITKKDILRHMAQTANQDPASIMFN
Chain of UniProt P45973 (P45973 whole entry, looked up): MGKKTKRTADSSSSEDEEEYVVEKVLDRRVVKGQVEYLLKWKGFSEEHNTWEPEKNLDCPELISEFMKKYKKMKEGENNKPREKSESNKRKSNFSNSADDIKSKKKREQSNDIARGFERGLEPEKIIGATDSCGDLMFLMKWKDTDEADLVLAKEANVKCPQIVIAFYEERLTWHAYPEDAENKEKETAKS
Chain of UniProt P21127 (P21127 whole entry, looked up): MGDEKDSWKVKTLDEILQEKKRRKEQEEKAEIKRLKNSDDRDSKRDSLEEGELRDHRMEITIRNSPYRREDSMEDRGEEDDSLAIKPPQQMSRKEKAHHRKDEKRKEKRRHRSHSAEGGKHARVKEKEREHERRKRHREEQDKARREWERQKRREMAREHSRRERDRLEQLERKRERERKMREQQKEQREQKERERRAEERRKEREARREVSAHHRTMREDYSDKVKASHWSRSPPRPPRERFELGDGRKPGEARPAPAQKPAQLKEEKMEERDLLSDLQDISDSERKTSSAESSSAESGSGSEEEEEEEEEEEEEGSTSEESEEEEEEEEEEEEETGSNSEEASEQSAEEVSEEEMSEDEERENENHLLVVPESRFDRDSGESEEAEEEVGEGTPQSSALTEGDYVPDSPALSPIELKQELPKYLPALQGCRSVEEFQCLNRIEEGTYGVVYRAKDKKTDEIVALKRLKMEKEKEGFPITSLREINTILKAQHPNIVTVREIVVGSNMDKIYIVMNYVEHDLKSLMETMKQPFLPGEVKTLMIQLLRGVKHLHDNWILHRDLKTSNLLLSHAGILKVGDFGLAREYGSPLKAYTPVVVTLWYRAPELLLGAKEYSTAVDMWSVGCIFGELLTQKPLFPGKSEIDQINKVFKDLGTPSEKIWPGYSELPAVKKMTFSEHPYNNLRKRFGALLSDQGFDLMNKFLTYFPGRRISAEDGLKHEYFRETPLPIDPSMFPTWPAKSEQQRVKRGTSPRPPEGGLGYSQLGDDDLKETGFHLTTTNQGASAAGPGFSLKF
Chain of UniProt O15182 (O15182 whole entry, looked up): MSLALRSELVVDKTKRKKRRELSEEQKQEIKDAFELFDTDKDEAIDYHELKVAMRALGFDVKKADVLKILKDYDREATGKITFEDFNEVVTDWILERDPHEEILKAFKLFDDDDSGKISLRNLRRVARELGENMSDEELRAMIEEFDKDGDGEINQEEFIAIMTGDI
Chain of UniProt P61024 (P61024 whole entry, looked up): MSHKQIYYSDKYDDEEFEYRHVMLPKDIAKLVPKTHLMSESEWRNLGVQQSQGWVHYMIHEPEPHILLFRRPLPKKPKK

Row | Target | log2 fold change [1] | log2 fold change [2] | log2 fold change [3] | log2 fold change [4] | log2 fold change (entinostat) | log2 fold change (vorinostat) | log2 fold change (citarinostat) | log2 fold change (silmitasertib) | log2 fold change [5] | log2 fold change [6] | log2 fold change (entospletinib)
1 | COCH (UniProt O43405) | 0.024 | -0.014 | 0.035 | 0.13 | 0.123 | -0.122 | -0.084 | 0.072 | 0.055 | -0.149 | -0.012
2 | CASP2 (UniProt P42575) | -0.317 | -0.047 | -0.099 | 0.065 | 0.017 | 0.13 | 0.058 | 0.051 | -0.008 | -0.032 | -0.004
3 | CAMKK2 (UniProt Q96RR4) | -0.088 | -0.389 | -0.113 | -0.047 | 0.015 | 0.323 | -0.144 | 0.128 | -0.038 | 0.036 | 0.011
4 | CDK11B (UniProt P21127) | -0.114 | -0.012 | 0.031 | 0.006 | -0.111 | 0.064 | -0.047 | -0.061 | 0.072 | -0.301 | 0.14
5 | CHD3 isoform 3 (UniProt Q12873) | 0.023 | -0.152 | -0.113 | -0.013 | 0.036 | 0.101 | 0.057 | 0.154 | 0.057 | -0.101 | -0.001
6 | COMMD2 (UniProt Q86X83) | -0.007 | -0.034 | -0.098 | 0.039 | -0.062 | 0.049 | 0.011 | 0.053 | 0.011 | -0.08 | 0.015
7 | CBX5 (UniProt P45973) | -0.066 | -0.027 | -0.025 | -0.106 | 0.025 | 0.113 | 0.041 | -0.016 | -0.073 | -0.021 | 0.01
8 | CD151 (UniProt P48509) | -0.054 | 0.139 | 0.125 | 0.024 | 0.094 | -0.025 | -0.007 | 0.031 | -0.063 | -0.009 | -0.121
9 | CNOT7 (UniProt Q9UIV1) | -0.053 | 0.039 | 0 | 0.028 | 0.091 | 0.152 | -0.12 | 0.12 | 0.032 | -0.089 | 0.122
10 | COX7B (UniProt P24311) | 0.094 | -0.001 | -0.028 | 0.02 | -0.054 | 0.012 | -0.013 | 0.039 | 0.036 | -0.026 | 0.005
11 | CRYM-AS1 (UniProt A6NIL9) | 0.038 | -0.014 | 0.27 | 0.042 | -0.101 | 0.014 | 0.021 | 0.031 | -0.076 | -0.135 | -0.459
12 | CAD (UniProt P27708) | 0.033 | -0.014 | -0.145 | 0.008 | -0.026 | 0.088 | 0.014 | 0.003 | 0.108 | -0.141 | -0.089
13 | CLUH, A0A494C0R8 | 0.031 | 0.031 | -0.003 | -0.062 | 0.09 | 0.195 | -0.026 | 0.046 | 0.118 | -0.08 | 0.119
14 | CKS1B (UniProt P61024) | -0.029 | -0.03 | -0.082 | 0.042 | -0.02 | 0.025 | 0.009 | 0.063 | -0.084 | -0.067 | 0
15 | CS (UniProt O75390) | -0.024 | -0.087 | -0.187 | 0.007 | 0.001 | 0.064 | 0.012 | -0.039 | 0.003 | -0.068 | 0.005
16 | CNOT1 (UniProt A5YKK6) | 0 | 0.01 | -0.075 | -0.026 | 0.024 | 0.035 | 0.05 | 0.055 | 0.004 | -0.032 | 0.014
17 | CDC42EP1 (UniProt Q00587) | -0.272 | -0.258 | -0.399 | -0.063 | 0.1 | 0.158 | 0.108 | -0.04 | -0.118 | -0.138 | -0.089
18 | CKB (UniProt P12277) | -0.035 | -0.02 | -0.117 | -0.033 | -0.001 | -0.023 | -0.046 | -0.117 | -0.04 | -0.018 | 0.063
19 | CSTF3 (UniProt Q12996) | 0.011 | -0.027 | -0.046 | -0.032 | -0.032 | -0.032 | -0.021 | 0.029 | 0.027 | 0.012 | -0.064
20 | CHCHD1 (UniProt Q96BP2) | 0.017 | -0.142 | -0.149 | -0.023 | 0.03 | 0.023 | 0.009 | 0.031 | -0.015 | -0.169 | -0.004
21 | CASC3 (UniProt O15234) | 0.015 | 0.238 | -0.01 | 0.001 | -0.039 | -0.072 | 0 | 0.054 | 0.24 | -0.133 | 0.485 (active)

Row | Target | log2 fold change [1] | log2 fold change [2] | log2 fold change [3] | log2 fold change [4] | log2 fold change (entinostat) | log2 fold change (vorinostat) | log2 fold change (citarinostat) | log2 fold change (silmitasertib) | log2 fold change [5] | log2 fold change [6] | log2 fold change (entospletinib)
22 | CD63 (UniProt P08962) | -0.026 | -0.001 | -0.05 | -0.035 | -0.004 | -0.066 | 0.026 | 0.02 | 0.051 | -0.063 | -0.049
23 | CALB1 (UniProt P05937) | -0.029 | -0.014 | -0.161 | -0.041 | 0.022 | -0.027 | 0.062 | 0.006 | 0.016 | -0.035 | -0.016
24 | CDK5RAP3 isoform 4 (UniProt Q96JB5) | -0.025 | -0.029 | -0.092 | -0.097 | 0.056 | 0.04 | 0.065 | -0.004 | -0.04 | 0.019 | -0.057
25 | C4orf33 (UniProt Q8N1A6) | 0.152 | -0.003 | -0.218 | -0.061 | -0.156 | -0.05 | 0 | -0.126 | 0.019 | -0.063 | 0.082
26 | CLCN3 isoform 2 (UniProt P51790) | 0.013 | 0.014 | -0.17 | 0.024 | 0.019 | 0.037 | -0.002 | -0.015 | -0.002 | 0.283 | -0.039
27 | CD55 isoform 7 (UniProt P08174) | -0.048 | 0.028 | 0.128 | 0.108 | 0.018 | -0.044 | 0.009 | -0.006 | -0.043 | -0.047 | -0.006
28 | CPD (UniProt O75976) | 0.002 | 0.032 | -0.101 | -0.008 | 0.016 | 0.019 | 0.018 | 0.032 | -0.034 | -0.111 | 0.011
29 | CIR1 (UniProt Q86X95) | 0.014 | 0.061 | 0.309 | 0.018 | 0 | -0.056 | 0.06 | 0.105 | 0.067 | 0.024 | 0.024
30 | CHAMP1 (UniProt Q96JM3) | -0.034 | -0.136 | 0.007 | -0.031 | 0.001 | 0.137 | -0.007 | -0.02 | -0.051 | -0.078 | 0.002
31 | CETN3 (UniProt O15182) | -0.016 | -0.059 | -0.031 | -0.102 | 0.033 | -0.126 | -0.002 | 0.032 | -0.1 | -0.061 | 0.025
32 | CFAP36 isoform 2 (UniProt Q96G28) | 0.027 | -0.1 | -0.095 | -0.152 | 0.023 | -0.014 | -0.022 | 0.131 | -0.025 | 0.065 | 0.116
33 | CCAR1 (UniProt Q8IX12) | 0 | -0.068 | -0.198 | -0.035 | 0.021 | 0.067 | 0.018 | -0.049 | -0.043 | -0.016 | -0.015
34 | CLCN3 (UniProt P51790) | -0.019 | -0.099 | -0.264 | -0.078 | -0.012 | -0.022 | 0.011 | 0.011 | 0.038 | -0.01 | -0.003
35 | COX20 isoform 2 (UniProt Q5RI15) | -0.02 | -0.016 | 0.363 (active) | -0.029 | -0.036 | -0.116 | 0.027 | -0.034 | -0.004 | 0.016 | -0.022
36 | CASP3 (UniProt P42574) | 0.051 | 0.053 | 0.075 | 0.043 | -0.029 | 0 | -0.043 | -0.057 | 0.018 | -0.051 | 0.044
37 | CIT isoform 4 (UniProt O14578) | -0.072 | -0.101 | -0.108 | 0 | 0.025 | 0.041 | -0.222 | 0.049 | 0.049 | 0.293 | -0.168
38 | C19orf53 (UniProt Q9UNZ5) | 0.136 | 0.061 | 0.279 | 0.177 | -0.026 | -0.051 | -0.105 | 0.123 | 0.214 | -0.155 | 0.099
39 | CNTN4 (UniProt Q8IWV2) | 0.016 | -0.056 | 0.614 | -0.085 | -0.106 | 0.017 | 0.141 | -0.197 | -0.18 | 0.088 | -0.148
40 | CLCN7 (UniProt P51798) | -0.009 | -0.162 | -0.674 (active) | -0.048 | 0.07 | 0.054 | 0.107 | 0.036 | 0.021 | -0.078 | -0.007
41 | COQ9 (UniProt O75208) | 0.02 | -0.002 | -0.151 | -0.032 | 0.045 | 0.028 | -0.013 | 0.021 | -0.103 | 0.008 | -0.022
